Source: the supplement of paper PMC7156485
± gives the standard deviation of the averaged measurements.

What was measured:
Conditions in all cases: concentration: 10 µM; 24 h
HCC1569 [1] = assay: cell number relative to DMSO (% of DMSO); higher = more cells (less growth inhibition / toxicity)
Outline: (§1)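 HCC1569 and TDF cells were seeded at 800 per well in 384-well plates in RPMI with 10% FBS and treated with compounds at 10 µM for 24 h at 37 °C, in triplicate. After fixation in 3.7% formaldehyde, cells were stained with a rabbit anti-H1.0 antibody, an AlexaFluor 647 secondary and DAPI, and six fields per well were imaged at ×10. H1.0 nuclear intensity or cell number is given as percent of the plate control, using the median of replicates, with HCC1569 values smoothed for positional effects.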

TDF [2] = assay: as above
Outline: as §1

TDF [3] = assay: H1.0 immunofluorescence intensity relative to DMSO (% of DMSO); higher = stronger H1.0 induction, active = 120 or more
Outline: as §1

HCC1569 [4] = assay: H1.0 immunofluorescence intensity relative to DMSO (% of DMSO); higher = stronger H1.0 induction, active = 140 or more
Outline: as §1
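Wherever H1.0 immunofluorescence intensity relative to DMSO is given: TDF is a line of transformed human dermal fibroblasts of mesenchymal origin.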
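Wherever cell number relative to DMSO is given: TDF denotes transformed human dermal fibroblasts of mesenchymal origin.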

Cn1c(=O)c2[nH]cnc2n(C)c1=O.Cn1c(=O)c2[nH]cnc2n(C)c1=O.NCCN [Aminophylline ethylenediamine]
cell number (HCC1569 [1]): 103 | cell number (TDF [2]): 102 | H1.0 immunofluorescence intensity (TDF [3]): 98.7 (inactive) | H1.0 immunofluorescence intensity (HCC1569 [4]): 93.8 (inactive)

CC(N)(Cc1ccc(O)c(O)c1)C(=O)O (stereo unspecified) [Methyldopa]
cell number (HCC1569 [1]): 107 | cell number (TDF [2]): 100 | H1.0 immunofluorescence intensity (TDF [3]): 102 (inactive) | H1.0 immunofluorescence intensity (HCC1569 [4]): 94 (inactive)

Nc1nc2ccc(OC(F)(F)F)cc2s1 [Riluzole]
cell number (HCC1569 [1]): 98.4 | cell number (TDF [2]): 98.6 | H1.0 immunofluorescence intensity (TDF [3]): 94.6 (inactive) | H1.0 immunofluorescence intensity (HCC1569 [4]): 94.6 (inactive)

CCN1CCCC1CNC(=O)c1cc(S(=O)(=O)CC)c(N)cc1OC (stereo unspecified) [Amisulpride]
cell number (HCC1569 [1]): 107 | cell number (TDF [2]): 84.5 | H1.0 immunofluorescence intensity (TDF [3]): 104 (inactive) | H1.0 immunofluorescence intensity (HCC1569 [4]): 96.7 (inactive)

CC1OC(OC2C(Oc3cc(O)c4c(c3)OC(c3ccc(O)cc3)CC4=O)OC(CO)C(O)C2O)C(O)C(O)C1O (stereo unspecified) [Naringin]
cell number (HCC1569 [1]): 103 | cell number (TDF [2]): 99 | H1.0 immunofluorescence intensity (TDF [3]): 96.2 (inactive) | H1.0 immunofluorescence intensity (HCC1569 [4]): 86.1 (inactive)

Cl.Cl.NCCCCN [Putrescine dihydrochloride]
cell number (HCC1569 [1]): 102 | cell number (TDF [2]): 118 | H1.0 immunofluorescence intensity (TDF [3]): 94.1 (inactive) | H1.0 immunofluorescence intensity (HCC1569 [4]): 98.2 (inactive)

Cc1ccc(C(=O)c2cc(O)c(O)c([N+](=O)[O-])c2)cc1 [Tolcapone]
cell number (HCC1569 [1]): 101 | cell number (TDF [2]): 92.1 | H1.0 immunofluorescence intensity (TDF [3]): 93.3 (inactive) | H1.0 immunofluorescence intensity (HCC1569 [4]): 112 (inactive)

O=c1[nH]c2ccccc2c2ccccc12 [6(5H)-Phenanthridinone]
cell number (HCC1569 [1]): 100 | cell number (TDF [2]): 109 | H1.0 immunofluorescence intensity (TDF [3]): 93.8 (inactive) | H1.0 immunofluorescence intensity (HCC1569 [4]): 104 (inactive)

CC1=C(C)C(=O)C(CCCCC#CCCCC#CCO)=C(C)C1=O [Docebenone]
cell number (HCC1569 [1]): 93.3 | cell number (TDF [2]): 75.3 | H1.0 immunofluorescence intensity (TDF [3]): 103 (inactive) | H1.0 immunofluorescence intensity (HCC1569 [4]): 110 (inactive)

CCCCCC=CCC(O)C=CC=CCCC(=O)O [Tetranor-12(R)-HETE]
cell number (HCC1569 [1]): 104 | cell number (TDF [2]): 93.9 | H1.0 immunofluorescence intensity (TDF [3]): 100 (inactive) | H1.0 immunofluorescence intensity (HCC1569 [4]): 102 (inactive)

CC(C)CC(NC(=O)C(O)C(N)Cc1ccccc1)C(=O)O.Cl (stereo unspecified) [Epibestatin hydrochloride]
cell number (HCC1569 [1]): 105 | cell number (TDF [2]): 96.3 | H1.0 immunofluorescence intensity (TDF [3]): 91.8 (inactive) | H1.0 immunofluorescence intensity (HCC1569 [4]): 100 (inactive)

CNCCCC12CCC(c3ccccc31)c1ccccc12.Cl [Maprotiline hydrochloride]
cell number (HCC1569 [1]): 97.8 | cell number (TDF [2]): 102 | H1.0 immunofluorescence intensity (TDF [3]): 106 (inactive) | H1.0 immunofluorescence intensity (HCC1569 [4]): 99.1 (inactive)

CC(C)(Oc1ccc(C2CC2(Cl)Cl)cc1)C(=O)O (stereo unspecified) [Ciprofibrate]
cell number (HCC1569 [1]): 104 | cell number (TDF [2]): 110 | H1.0 immunofluorescence intensity (TDF [3]): 97.8 (inactive) | H1.0 immunofluorescence intensity (HCC1569 [4]): 98.1 (inactive)

Cc1cc2c(OCC(CNC(C)(C)C)OC(=O)c3ccccc3)cccc2[nH]1 (stereo unspecified) [Bopindolol]
cell number (HCC1569 [1]): 98.1 | cell number (TDF [2]): 89.5 | H1.0 immunofluorescence intensity (TDF [3]): 99 (inactive) | H1.0 immunofluorescence intensity (HCC1569 [4]): 103 (inactive)

Fc1ccc(C2CCNCC2COc2ccc3c(c2)OCO3)cc1 (stereo unspecified) [Paroxetine]
cell number (HCC1569 [1]): 97.7 | cell number (TDF [2]): 99.3 | H1.0 immunofluorescence intensity (TDF [3]): 99.1 (inactive) | H1.0 immunofluorescence intensity (HCC1569 [4]): 114 (inactive)

CC(C)(C)c1ccc(S(=O)(=O)NCc2ccc(C(=O)Nc3cccnc3)cc2)cc1
cell number (HCC1569 [1]): 98.2 | cell number (TDF [2]): 108 | H1.0 immunofluorescence intensity (TDF [3]): 86.8 (inactive) | H1.0 immunofluorescence intensity (HCC1569 [4]): 107 (inactive)

CCOC(=O)C1=C(C)NC(C)=C(C(=O)OC)C1c1cccc([N+](=O)[O-])c1 (stereo unspecified) [Nitrendipine]
cell number (HCC1569 [1]): 97.8 ± 5.5 | cell number (TDF [2]): 101 ± 10 | H1.0 immunofluorescence intensity (TDF [3]): 101 (inactive) | H1.0 immunofluorescence intensity (HCC1569 [4]): 122 (inactive)

O=C(O)c1cc(=O)c2c(Cl)cc(Cl)cc2[nH]1 [5,7-Dichlorokynurenic acid]
cell number (HCC1569 [1]): 102 | cell number (TDF [2]): 98.6 | H1.0 immunofluorescence intensity (TDF [3]): 95.2 (inactive) | H1.0 immunofluorescence intensity (HCC1569 [4]): 95.9 (inactive)

Cl.c1ccc2nc(C3=NCCN3)ccc2c1 [BU224 hydrochloride]
cell number (HCC1569 [1]): 101 | cell number (TDF [2]): 110 | H1.0 immunofluorescence intensity (TDF [3]): 95 (inactive) | H1.0 immunofluorescence intensity (HCC1569 [4]): 100 (inactive)

Clc1ccc(Nc2nnc(Cc3ccncc3)c3ccccc23)cc1 [Vatalanib]
cell number (HCC1569 [1]): 103 | cell number (TDF [2]): 103 | H1.0 immunofluorescence intensity (TDF [3]): 97.2 (inactive) | H1.0 immunofluorescence intensity (HCC1569 [4]): 105 (inactive)

CCCCCC=CCC=CCCCCCCCCCCC(=O)O [12(Z), 15(Z)-Heneicosadienoic acid]
cell number (HCC1569 [1]): 100 | cell number (TDF [2]): 103 | H1.0 immunofluorescence intensity (TDF [3]): 94.4 (inactive) | H1.0 immunofluorescence intensity (HCC1569 [4]): 105 (inactive)

O=C(O)C(=Cc1c(C(=O)O)[nH]c2cc(Cl)cc(Cl)c12)c1ccccc1
cell number (HCC1569 [1]): 105 | cell number (TDF [2]): 109 | H1.0 immunofluorescence intensity (TDF [3]): 95.3 (inactive) | H1.0 immunofluorescence intensity (HCC1569 [4]): 85 (inactive)

C[Se]CCC(N)C(=O)O (stereo unspecified) [Selenomethionine]
cell number (HCC1569 [1]): 100 | cell number (TDF [2]): 94 | H1.0 immunofluorescence intensity (TDF [3]): 104 (inactive) | H1.0 immunofluorescence intensity (HCC1569 [4]): 105 (inactive)

Cl.O=c1cc(N2CCOCC2)oc2c(-c3ccccc3)cccc12
cell number (HCC1569 [1]): 87.7 | cell number (TDF [2]): 91.7 | H1.0 immunofluorescence intensity (TDF [3]): 86.9 (inactive) | H1.0 immunofluorescence intensity (HCC1569 [4]): 141 (active)
